Shiga inhibitor: blocks Shiga toxin action in Vero cells. Vero cells, Shiga toxin protein synthesis inhibition reporter. inhibition, % at 38.7 µM. actives 9.2% (n = 290,000). AID 2315; in the data active = inhibition mostly above about 28%, no sharp cut-off; inactive = mostly below about 43%; also: 0% is about no effect
CHX counter: affects cycloheximide protein synthesis inhibition readout, counter-screen | cell reporter, cycloheximide protein synthesis inhibition counterscreen | max response, % | actives 12% (n = 300,000) | AID 2314; in the data active = max response mostly above about 13%, no sharp cut-off; inactive = mostly below about 14%; also: read at 38.3 µM for the half of the compounds with a filed dose; 0% is about no effect
NS1 inh: blocks influenza NS1 protein function | Potency, µM (doses to about 46.1 µM), for the others: at the top dose activity, positive = more growth | actives 0.4% (n = 270,000) | AID 2326; calls by dose curve; also: potency is read from the fitted curve at half-maximal effect; actives are rising curves; nearly all actives have a fitted effect of over 50% in size
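OD600 was taken as the measure of yeast growth restored by compound in an NS1-expressing S. cerevisiae strain. Cells had been washed out of glucose medium and diluted 1:100 into galactose -URA medium, pH 6.0.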
AmpC detergent: AmpC beta-lactamase inhibition with detergent present. actives 0.041% (n = 370,000). AID 485294. Potency, µM (highest dose often 114 µM), inactives show at the top dose activity change, negative = inhibition, hits mostly inhibitors. AmpC hydrolysis of nitrocefin, absorbance 480 nm, 0.01% Triton;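 also: potency is read from the fitted curve at half-maximal effect; 0% = no-compound wells and -100% = no-enzyme wells; nearly all actives have a fitted effect of over 25% in size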
Target sequence (P00811 whole entry, looked up): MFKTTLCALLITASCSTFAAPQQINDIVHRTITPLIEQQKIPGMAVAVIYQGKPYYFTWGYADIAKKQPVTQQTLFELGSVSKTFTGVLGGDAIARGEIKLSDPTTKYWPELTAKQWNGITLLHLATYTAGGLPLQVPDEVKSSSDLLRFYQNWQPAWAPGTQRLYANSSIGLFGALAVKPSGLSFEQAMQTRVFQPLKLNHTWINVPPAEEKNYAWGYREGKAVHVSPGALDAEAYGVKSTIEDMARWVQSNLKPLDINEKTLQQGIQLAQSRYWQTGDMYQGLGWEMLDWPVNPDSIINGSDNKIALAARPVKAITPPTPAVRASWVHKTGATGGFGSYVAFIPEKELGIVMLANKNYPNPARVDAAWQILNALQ
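20 mM phosphate pH 7.0 + 0.01% (detergent screen) or 0.0001% Triton X-100; 5.3 nM AmpC reagent; cpd preinc 15 min RT; nitrocefin (800 uM stock) to start; A480 q20 s × 4 min; Activity was normalised to no-enzyme and no-compound control wells.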
AmpC inh no detg: blocks E. coli AmpC beta-lactamase in detergent-free assay; P00811; AmpC nitrocefin hydrolysis, absorbance 480 nm, 0.0001% Triton; Potency, µM (highest dose often 57.1 µM), without a hit: at the highest dose activity change, negative = inhibition, hits mostly inhibitors; actives 0.52% (n = 330,000); AID 485341;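 also: potency is read from the fitted curve at half-maximal effect; plate controls were no compound for no effect and no enzyme for full effect; nearly all actives have a fitted effect of over 20% in size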
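20 mM phosphate pH 7.0 + 0.01% (detergent screen) or 0.0001% Triton X-100; 5.3 nM AmpC reagent; cpd preinc 15 min RT; nitrocefin (800 uM stock) to start; A480 q20 s × 4 min; Activity was normalised to no-enzyme and no-compound control wells.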
Active calls of the source: *; ? = inconclusive; nt = not tested or not shown. Shown is part of a subset that was picked to be rich in hits. Unless noted, calls follow the shape of the dose curve; as a rule, active = well fitted curve in the direction sought with a large enough effect; inconclusive = small, poorly fitted or top-dose-only effect, or another doubt; inactive = no such curve, though single readings can be large; an effect the other way counts as inactive or inconclusive.

SMILES	Shiga inhibitor	CHX counter	NS1 inh	AmpC detergent	AmpC inh no detg
O=[N+]([O-])c1cccc(/C=N/N2CCN(c3ccccn3)CC2)c1	1.0	15.3*	5.3%	-5.4%	-6.0%
COC(=O)CNC(c1ccccc1)c1cc(Br)ccc1NC(=O)c1cc(OC)c(OC)c(OC)c1 (stereo not given)	nt	nt	nt	9.7%	nt
Cc1cc(C(=O)OCC(=O)c2ccc(Br)s2)c(C)o1	36.3	32.6*	-14.6%	?	-38.6%
Cc1cc(N(C)C)ccc1N=Nc1ccc2ncccc2c1	95.4*	52.2*	-7.9%	-4.4%	4.2%
C/C(=N\NC(=O)c1ccn(C)n1)c1ccco1	85.1*	39.7*	-0.9%	?	-14.8%
c1ccc2c(c1)[nH]c1c3ccccc3sc21	72.2*	40.6*	-1.4%	?	-25.8%
COc1ccc(C)c2sc(N(Cc3cccnc3)C(=O)C3CCCCC3)nc12	nt	nt	nt	-0.2%	nt
COc1ccccc1/C=C/C=N/NC(=O)c1ccc(=O)n(C)c1	3.1	-1.3	-4.2%	-13.8%	-21.1%
O=C(Nc1ccccc1C(=O)Nc1ccccc1)c1ccccc1F	-3.8	-4.6	-1.4%	2.6%	-12.8%
COc1ccccc1-c1cc(C(=O)N2CCCCC2C)no1 (stereo not given)	nt	nt	nt	-0.3%	nt
O=C(O)c1ccc(/C=N/O)cc1	2.8	-1.4	0.8%	-5.8%	-13.0%
COc1cccc2cc(C(=O)NCCC3=CCCCC3)c(=O)oc12	10.9	9.4	nt	1.1%	5.2%
Cn1c(SCC(N)=O)nnc1-c1cnccn1	1.9	4.3	4.5%	-7.5%	-3.1%
CC(C)[C@H](NC(=O)[C@@H]1Cc2ccccc2CN1)C(=O)Nc1ccc2c(c1)OCCO2	82.6*	28.3*	-11.1%	-2.3%	-3.2%
CCOC(=O)c1cc(NC(=O)c2ccc(Cl)cc2)c(=O)n2c1oc1ccccc12	nt	nt	nt	2.9%	nt
CN(C)c1ccc(/C=C/C(=O)c2ccccc2O)cc1	113.3	40.3*	nt	6.0%	-43.1%
COc1ccc(CC(=O)NC2CC(=O)N(c3ccc4c(c3)OCCO4)C2)cc1 (stereo not given)	nt	nt	nt	-3.8%	nt
C/C(=N\NC(=O)C1=NNC(=O)C1C)c1cccs1 (stereo not given)	90.2*	33.9*	nt	-0.3%	-9.9%
CCN(c1ccccc1)S(=O)(=O)c1ccc(N2CCN(c3ccc(O)cc3)CC2)nc1	nt	nt	nt	nt	-45.7%
CC(C)(CO)NCC(=O)Nc1cc(C(F)(F)F)cc(NC(=O)CNC(C)(C)CO)c1Cl	17.2	-4.3	-2.5%	0.1%	?
CC(C)(C)c1cc(NC(=O)C2CCCO2)no1 (stereo not given)	47.2*	32.5*	-3.9%	0.4%	-11.9%
CC1(C)Cc2nc3sc(C(=O)NCCCO)c(N)c3cc2CO1	90.5*	28.6*	3.5%	1.4%	4.5%
CSCC[C@H](NC(=O)[C@@H]1Cc2ccccc2CN1)C(=O)Nc1ccc2c(c1)OCCO2	87.5*	51.7*	10.4%	?	-19.3%
O=S(=O)(c1ccc2nc(Cl)c(Cl)nc2c1)N1CCN(S(=O)(=O)c2c(F)cccc2F)CC1	1.6	-3.0	nt	nt	nt
O=C(Nc1ccc2oc(-c3cccc(F)c3)nc2c1)c1ccc2ccccc2c1	nt	nt	nt	8.2%	nt
SMILES	Shiga inhibitor	CHX counter	NS1 inh	AmpC detergent	AmpC inh no detg
O=C(CCN1C(=O)C2C3CCC(C3)C2C1=O)Nc1ccc(F)cc1 (stereo not given)	-4.2	0.7	6.9%	-9.6%	-6.9%
CCOC(=O)c1c(C)[nH]c(N=Nc2ccc(C)cc2C)c1C	182.6*	36.6*	6.4%	3.4%	16.0%
O=C(OCC(=O)N1CCc2ccccc21)c1c2c(nc3ccccc13)CCCC2	62.5*	33.6*	6.3%	10.1%	-20.6%
O=C(NCCN1CCOCC1)c1cc(-c2ccc(Cl)c(Cl)c2)on1	-7.2	-4.2	1.5%	-2.0%	-3.7%
COc1ccc(CNC(=O)c2noc3c2CCCC3)cc1	113.6*	28.2*	-7.5%	-6.7%	-8.4%
CCCc1nc2ccccc2c(=O)n1/N=C/c1ccccc1O	59.0	47.0*	-53.3%	-11.2%	-9.9%
Oc1[nH]c2ccccc2c1C=Nc1ccc2c(c1)OCCO2	52.6	31.8*	-12.8%	-15.0%	-21.7%

Compound activity: PubChem, National Center for Advancing Translational Sciences (NCATS)
